# Unmarked numbers belong to inactive results. Results filed as inconclusive are left out. Entries that show only a call come without a potency. Calls of active or inactive are those of the source. Unless noted, the call rests on the fitted dose curve; in most records, active means well fitted curve in the direction sought with a large enough effect in the repeat runs; inconclusive means weak or mixed curves; inactive means no such curve, though single readings can be large; an effect the other way counts as inactive or inconclusive.
# Tests used:
# [1] = qHTS assay to identify small molecule agonists of H2AX - cell viability counter screen (AID 1224847; calls by dose curve; further: top concentration of the series differs between compounds; nearly all actives have a fitted effect of over 30% in size)
# Method in brief: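 Compounds tested at 15 concentrations were incubated 3 hr at 37C with wild-type CHO-K1 cells; cellular ATP-based luminescence (CellTiter-Glo) indicated viability.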
# [2] = qHTS RealTime-Glo MT Cell Viability Assay in HepG2 cells - 24 hour (AID 1224867); further: nearly all actives have a fitted effect of over 50% in size
# Method in brief: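 Luminescence read-out: viable HepG2 cells reduce a prosubstrate to a NanoLuc substrate, giving a signal proportional to live cell number. Reads taken at 0, 8, 16, 24, 32 and 40 h of compound exposure at 37 C.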
# [3] = qHTS RealTime-Glo MT Cell Viability Assay in HEK293 cells - 32 hour (AID 1224868); further: nearly all actives have a fitted effect of over 50% in size; further: potency means the concentration at half of the fitted maximal effect; on activity change, negative = cytotoxic: top concentration of the series differs between compounds
# Method in brief: (§1)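 Nonlytic real-time viability readout: viable cells convert prosubstrate to NanoLuc substrate, giving luminescence proportional to live cell number. HEK293, 600 cells/well, compound added after 5 h, continuous culture at 37 C.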
# [4] = A CellTox Green Cytotoxicity Assay to monitor cytotoxicity in HEK293 cells - 0 hour (AID 1224869); further: nearly all actives have a fitted effect of over 50% in size
# Method in brief: (§2)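 Tox21 screen in HEK293: membrane-impermeant cyanine dye fluoresces on binding dead-cell DNA; compound pinned 5 h post-seeding, plates held at 37 C, signal read repeatedly through 40 h.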
# [5] = qHTS RealTime-Glo MT Cell Viability Assay in HepG2 cells - 40 hour (AID 1224870); further: nearly all actives have a fitted effect of over 50% in size
# Method in brief: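 HepG2 cells mixed with RealTime-Glo MT reagents (NanoLuc plus cell-permeant prosubstrate) were seeded at 600 cells/well, incubated 5 h at 37 C/5% CO2, then pinned with compounds in DMSO; nonlytic luminescence tracked viability during 40 h treatment.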
# [6] = A CellTox Green Cytotoxicity Assay to monitor cytotoxicity in HEK293 cells - 40 hour (AID 1224871); further: nearly all actives have a fitted effect of over 45% in size
# Method in brief: as §2
# [7] = qHTS RealTime-Glo MT Cell Viability Assay in HEK293 cells - 16 hour (AID 1224872)
# Method in brief: as §1
# [8] = qHTS assay to identify small molecule antagonists of the estrogen related receptor (ERR) signaling pathway from Tox21 library (AID 1224848); further: nearly all actives have a fitted effect of over 50% in size; further: potency means the concentration at half of the fitted maximal effect
# Method in brief: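 First, 2,000 ERR cells per well were plated and held 6 h at 37 C/5% CO2. Next, compounds in DMSO were pinned in and left 18 h at 37 C. Finally, ONE-Glo was added and luminescence read after 30 min at room temperature.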
# [9] = qHTS assay to identify small molecule agonists of the estrogen related receptor (ERR) signaling pathway from Tox21 library (AID 1224849; calls by dose curve; further: nearly all actives have a fitted effect of over 15% in size)
# Method in brief: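 Tox21 compounds tested for ERR agonism in an NTP reporter cell line: 18 h treatment at 37 C, then ONE-Glo luminescence.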
smiles,measurement,setting,value
CCCCCC(C)N (centres undefined),outcome,[1],inactive
same,outcome,[2],inactive
same,Potency,[3],inactive
same,outcome,[4],inactive
same,Potency,[5],inactive
same,Potency,[6],inactive
same,Potency,[7],inactive
CCOC(=O)C(=O)CCCCCCl,outcome,[1],inactive
same,outcome,[2],inactive
same,Potency,[3],inactive
same,outcome,[4],inactive
same,Potency,[5],inactive
same,Potency,[6],inactive
same,Potency,[7],inactive
Cc1cc(C)c(N=Nc2c(O)c(S(=O)(=O)O)cc3cc(S(=O)(=O)O)ccc23)cc1C,"activity change, negative = cytotoxicity",[1],-10.4% [at 14 µM]
same,"activity, negative = inhibition",[8],-9.99% [at 8.39 µM]
same,"activity change, positive = activation",[9],-5.16% [at 8.39 µM]
same,"activity change, negative = cytotoxicity",[2],-1.15% [at 6.97 µM]
same,"activity change, negative = cytotoxic",[5],-8.96% [at 6.97 µM]
same,cytotoxicity increase,[6],18.5% [at 6.97 µM]
CCC1C(=O)OCC1Cc1cncn1C (centres undefined),outcome,[1],inactive
same,outcome,[2],inactive
same,Potency,[3],inactive
same,outcome,[4],inactive
same,Potency,[5],inactive
same,Potency,[6],inactive
same,Potency,[7],inactive
CN1[C@@H]2CC[C@H]1CC(OC(=O)C(O)c1ccccc1)C2 (some centres undefined),outcome,[1],inactive
same,Potency,[8],inactive
same,outcome,[9],inactive
same,Potency,[3],inactive
same,outcome,[4],inactive
same,Potency,[5],inactive
same,Potency,[6],inactive
same,Potency,[7],inactive
Cc1ccc(-c2ncc(Cl)cc2-c2ccc(S(C)(=O)=O)cc2)cn1,outcome,[1],inactive
same,outcome,[2],inactive
same,Potency,[3],inactive
same,outcome,[4],inactive
same,Potency,[5],inactive
same,Potency,[6],inactive
same,Potency,[7],inactive
C=CCCC(=O)O,outcome,[1],inactive
same,Potency,[8],inactive
same,outcome,[9],inactive
same,outcome,[2],inactive
same,Potency,[3],inactive
same,Potency,[5],inactive
same,Potency,[6],inactive
same,Potency,[7],inactive
C[C@@H]1CCC[C@H](C)N1,outcome,[1],inactive
same,Potency,[8],inactive
same,outcome,[9],inactive
same,outcome,[2],inactive
same,Potency,[3],inactive
same,outcome,[4],inactive
same,Potency,[5],inactive
same,Potency,[6],inactive
same,Potency,[7],inactive
CC(=O)OCC(=O)[C@@]1(O)[C@H](C)C[C@H]2[C@@H]3CCC4=CC(=O)C=C[C@]4(C)[C@@]3(F)[C@@H](O)C[C@@]21C,outcome,[1],inactive
same,Potency,[8],inactive
same,outcome,[9],inactive
same,outcome,[2],inactive
same,Potency,[3],inactive
same,Potency,[5],inactive
same,Potency,[6],inactive
same,Potency,[7],inactive
C1CCC2(CCCCO2)OC1,outcome,[1],inactive
same,outcome,[2],inactive
same,Potency,[3],inactive
same,outcome,[4],inactive
same,Potency,[5],inactive
same,Potency,[6],inactive
same,Potency,[7],inactive
c1ccc2sc(SN3CCOCC3)nc2c1,outcome,[1],inactive
same,Potency,[8],inactive
same,outcome,[9],inactive
same,outcome,[2],inactive
same,Potency,[3],inactive
same,outcome,[4],inactive
same,Potency,[5],inactive
same,Potency,[6],inactive
same,Potency,[7],inactive
CNCC(O)c1ccc(O)c(O)c1 (centres undefined),outcome,[1],inactive
same,Potency,[8],inactive
same,outcome,[2],inactive
same,Potency,[3],inactive
same,outcome,[4],inactive
same,Potency,[5],inactive
same,Potency,[6],inactive
same,Potency,[7],inactive
COc1cc2c(cc1OC)-c1cc3ccc(OC)c(OC)c3c[n+]1CC2,outcome,[1],inactive
same,Potency,[8],24.6 µM (active)
same,outcome,[9],inactive
same,Potency,[3],49.4 µM (active)
same,outcome,[4],inactive
same,Potency,[5],inactive
same,Potency,[6],inactive
CC(=O)O[C@@]12CO[C@@H]1C[C@H](O)[C@@]1(C)C(=O)[C@H](O)C3=C(C)[C@@H](OC(=O)[C@H](O)[C@@H](NC(=O)OC(C)(C)C)c4ccccc4)C[C@@](O)([C@@H](OC(=O)c4ccccc4)[C@H]21)C3(C)C,outcome,[1],inactive
same,outcome,[2],inactive
same,Potency,[3],0.0477 µM (active)
same,outcome,[4],inactive
same,Potency,[5],inactive
same,Potency,[6],inactive
CC(C)(N)C#N,outcome,[1],inactive
same,Potency,[8],inactive
same,outcome,[9],inactive
same,outcome,[2],inactive
same,Potency,[3],inactive
same,outcome,[4],inactive
same,Potency,[5],inactive
same,Potency,[6],inactive
same,Potency,[7],inactive
Nc1ccn([C@@H]2O[C@H](CO)[C@@H](O)[C@@H]2O)c(=O)n1,outcome,[1],inactive
same,Potency,[8],inactive
same,outcome,[9],inactive
same,outcome,[2],inactive
same,Potency,[3],inactive
same,outcome,[4],inactive
same,Potency,[5],inactive
same,Potency,[6],inactive
same,Potency,[7],inactive
NCCCC(N)(C(=O)O)C(F)F (centres undefined),outcome,[1],inactive
same,outcome,[2],inactive
same,Potency,[3],inactive
same,outcome,[4],inactive
same,Potency,[5],inactive
same,Potency,[6],inactive
same,Potency,[7],inactive
Nc1c2c(nc3c1CCC3)CCCC2,outcome,[1],inactive
same,Potency,[8],inactive
same,outcome,[9],inactive
same,outcome,[2],inactive
same,Potency,[3],inactive
same,outcome,[4],inactive
same,Potency,[5],inactive
same,Potency,[6],inactive
same,Potency,[7],inactive
CC1=NS(=O)(=O)c2cc(Cl)ccc2N1,outcome,[1],inactive
same,outcome,[2],inactive
same,Potency,[3],inactive
same,outcome,[4],inactive
same,Potency,[5],inactive
same,Potency,[6],inactive
same,Potency,[7],inactive
CC(C)(C)C(=O)c1ccccc1,outcome,[1],inactive
same,outcome,[2],inactive
same,Potency,[3],inactive
same,outcome,[4],inactive
same,Potency,[5],inactive
same,Potency,[6],inactive
same,Potency,[7],inactive
CC1=NN(c2cc(S(=O)(=O)O)ccc2Cl)C(=O)C1N=Nc1ccccc1 (centres undefined),outcome,[1],inactive
same,outcome,[2],inactive
same,Potency,[3],inactive
same,outcome,[4],inactive
same,Potency,[5],inactive
same,Potency,[6],inactive
same,Potency,[7],inactive
CCOC(=O)c1cnc2c(cnn2CC)c1NN=C(C)C,outcome,[1],inactive
same,outcome,[2],inactive
same,Potency,[3],inactive
same,outcome,[4],inactive
same,Potency,[5],inactive
same,Potency,[7],inactive
NC(=O)NC1N=C([O][Al])NC1=O (centres undefined),outcome,[1],inactive
same,outcome,[2],inactive
same,Potency,[3],inactive
same,Potency,[5],inactive
same,Potency,[6],inactive
same,Potency,[7],inactive
CC/C=C\CCOC(C)OCC (centres undefined),outcome,[1],inactive
same,outcome,[2],inactive
same,Potency,[3],inactive
same,Potency,[5],inactive
same,Potency,[6],inactive
same,Potency,[7],inactive
Cc1c(N)c(=O)n(-c2ccccc2)n1C,outcome,[1],inactive
same,Potency,[3],inactive
same,outcome,[4],inactive
same,Potency,[5],inactive
same,Potency,[6],inactive
same,Potency,[7],inactive
C[C@H]1[C@H](NC(=O)/C(=N/OC(C)(C)C(=O)O)c2csc(N)n2)C(=O)N1S(=O)(=O)O (stereo in doubt),outcome,[1],inactive
same,Potency,[3],inactive
same,outcome,[4],inactive
same,Potency,[5],inactive
same,Potency,[6],inactive
same,Potency,[7],inactive

# From PubChem BioAssay (Tox21)
